The results in this text go back to the supplement of paper PMC6522484.

± gives the standard deviation of the averaged measurements.

Test [1] deals with DLD1. In words: cell viability (CellTiter-Glo) relative to plate median (fraction of plate median); higher = more viable cells. As to conditions: 5 µM; treatment time 24 h; reporter: 7TFP. Summed up:
(§1)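 Values are well luminescence normalised to the plate median, from either a firefly luciferase or a CellTiterGlo readout on parallel plates. The cells, colorectal cancer lines stably transduced with lentiviral 7TFP or TCF4/Wnt firefly luciferase reporters, were treated with library compounds at a final 5 µM for 24 h. The mean of two independent replicates is listed.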
On the technique in general: In ATP-based viability assays light output follows the ATP content of the culture.

In the next test the test system is HCT116. The description is as above. As to conditions: 5 µM; treatment time 24 h; reporter: TCF4/Wnt. The procedure, abridged:
as §1

Test [2] has as its system SW480. The description is as above. As to conditions: 5 µM; treatment time 24 h; reporter: 7TFP. Summed up: as §1
In test [3] the test system is DLD1. In words: TCF/Wnt firefly luciferase reporter signal relative to plate median (fraction of plate median); higher = higher Wnt reporter signal. The conditions noted are these: 5 µM; treatment time 24 h; reporter: 7TFP. Summed up: as §1
For orientation: In a reporter assay the amount or activity of a reporter protein is the signal.

The test system of test [4] is SW480. The test is described as above. As to conditions: 5 µM; treatment time 24 h; reporter: 7TFP. Summed up:
as §1

`C#C[C@]1(OC(C)=O)CC[C@H]2[C@@H]3CCC4=CC(=O)CC[C@@H]4[C@H]3CC[C@@]21C`: the cell viability is 0.87 ± 0.018 in the test on DLD1 [1], 0.964 ± 0.094 with HCT116 and 0.973 ± 0.052 in the test on SW480 [2]. Further, the “TCF/Wnt firefly luciferase reporter signal” value in the test with DLD1 [3] is 0.925 ± 0.022; in the test with SW480 [4], 0.768 ± 0.023.

On to `CC(C[N+](C)(C)C)OC(N)=O` (stereo not given), for which the figures for the cell viability with DLD1 [1], in the test with HCT116 and in the test with SW480 [2] were 1.14 ± 0.035, 0.8 ± 0.48 and 1.1 ± 0.12, respectively. Also, the “TCF/Wnt firefly luciferase reporter signal” value in the test with DLD1 [3] worked out at 0.925 ± 0.037; in the test on SW480 [4], 1.05 ± 0.071.

Turning to `FC(F)(F)COCC(F)(F)F`, the cell viability with DLD1 [1] stood at 0.944 ± 0.047; in the test with HCT116, 0.922 ± 0.041; with SW480 [2], 0.99 ± 0.029. The “TCF/Wnt firefly luciferase reporter signal” value with DLD1 [3] turned out to be 0.762 ± 0.016; in the test with SW480 [4], 0.825 ± 0.1.

Consider `C=C(C)[C@@H]1C[C@H](O)[C@]2(C(=O)O)CC[C@]3(C)[C@H](C[C@H]4OC(=O)C[C@@H](O)[C@]5(C)[C@@H]4[C@@]3(C)CC[C@H]5C(=C)C)[C@@H]12` [22alpha-hydroxychiisanogenin (11)], for which the cell viability stood at 0.883 ± 0.21 in the test with DLD1 [1], 0.884 ± 0.14 in the test with HCT116 and 0.984 ± 0.094 in the test with SW480 [2]. Also, the “TCF/Wnt firefly luciferase reporter signal” value in the test on DLD1 [3] is 0.859 ± 0.2; with SW480 [4], 0.922 ± 0.017.

For the molecule `CC(=O)Nc1ccc(S(=O)(=O)Nc2ccc([N+](=O)[O-])cc2)cc1`, the cell viability in the test with DLD1 [1] is 0.868 ± 0.03; in the test on HCT116, 0.933 ± 0.12; in the test with SW480 [2] it was 1.02 ± 0.028. Moreover, the figures for the “TCF/Wnt firefly luciferase reporter signal” value with DLD1 [3] and with SW480 [4] were 1.1 ± 0.071 and 1.08 ± 0.042, respectively.

Take `C1N2CN3CN1CN(C2)C3`: the cell viability worked out at 1.04 ± 0.085 with DLD1 [1], 1.08 ± 0.12 in the test with HCT116 and 0.978 ± 0.028 in the test with SW480 [2]. Moreover, the “TCF/Wnt firefly luciferase reporter signal” value with DLD1 [3] amounted to 0.985 ± 0.05; with SW480 [4], 1.02 ± 0.028.

On to `COC(=O)c1c(OC)cc2c(c1C)Oc1c(Cl)c(O)c(Cl)c(C)c1C(=O)O2`, for which the results for the cell viability in the test with DLD1 [1], in the test on HCT116 and in the test on SW480 [2] were 1.02 ± 0.036, 1.04 ± 0.014 and 0.99 ± 0.0042, respectively. The entries for the “TCF/Wnt firefly luciferase reporter signal” value in the test with DLD1 [3] and in the test with SW480 [4] were 1.05 ± 0.085 and 0.954 ± 0.028, respectively.

For the molecule `COc1ccc2c(c1)OCC(Cc1ccc(OC)c(OC)c1)C2=O` (stereo not given), the figures for the cell viability with DLD1 [1], in the test with HCT116 and in the test with SW480 [2] were 0.995 ± 0.05, 1.1 ± 0.092 and 1.02 ± 0.044, respectively. Also, the figures for the “TCF/Wnt firefly luciferase reporter signal” value in the test on DLD1 [3] and in the test on SW480 [4] were 0.997 ± 0.15 and 1.035 ± 0.0071, respectively.

For the molecule `COc1ccc(-c2coc3cc(O)ccc3c2=O)c(OC)c1O`, the cell viability in the test with DLD1 [1] came out at 1.01 ± 0.021; in the test with HCT116, 1.03 ± 0.063; with SW480 [2], 0.966 ± 0.076. The results for the “TCF/Wnt firefly luciferase reporter signal” value in the test with DLD1 [3] and with SW480 [4] were 0.852 ± 0.047 and 0.975 ± 0.025, respectively.

For `COC(=O)[C@@H]1OC(=O)C2OC23[C@@]1(C)CCC1[C@]2(C)C(C[C@H](O)[C@]13C)C(C)(C)[C@H](OC(C)=O)C[C@@H]2OC(C)=O` (stereo partly drawn) [7beta-HYDROXY-7-DESACETOXYKHIVORINIC ACID, METHYL ESTER], the cell viability in the test on DLD1 [1] turned out to be 1.01 ± 0.095; in the test with HCT116, 1.065 ± 0.0071; in the test on SW480 [2] it was 1.05. For the same molecule, the entries for the “TCF/Wnt firefly luciferase reporter signal” value in the test on DLD1 [3] and in the test with SW480 [4] were 1.11 ± 0.18 and 1.03 ± 0.042, respectively.

In the case of `Cc1cc(CC(=O)O)n(C)c1C(=O)c1ccc(Cl)cc1`, the values for the cell viability with DLD1 [1], with HCT116 and in the test on SW480 [2] were 1.07 ± 0.035, 0.999 ± 0.03 and 1.05, respectively. Besides, the “TCF/Wnt firefly luciferase reporter signal” value in the test with DLD1 [3] was found to be 1.12 ± 0.24; in the test on SW480 [4], 0.97 ± 0.13.

In the case of `Cn1ccnc1S`, the cell viability was determined as 0.997 ± 0.047 with DLD1 [1], 1.04 ± 0.021 in the test on HCT116 and 0.981 ± 0.021 with SW480 [2]. Further, the “TCF/Wnt firefly luciferase reporter signal” value in the test with DLD1 [3] was 0.988 ± 0.088; with SW480 [4] it was 0.95 ± 0.071.

Turning to `C=C1C2CC[C@@]3(C)[C@H](c4ccoc4)OC(=O)C[C@]13O[C@H]1CC(O)C(C)(C)C(CC(=O)OC)[C@@]21C` (stereo partly drawn) [3alpha-HYDROXY-3-DEOXYANGOLENSIC ACID METHYL ESTER], the values for the cell viability in the test with DLD1 [1], with HCT116 and in the test with SW480 [2] were 1.01 ± 0.049, 0.943 ± 0.081 and 1.02 ± 0.059, respectively. The “TCF/Wnt firefly luciferase reporter signal” value in the test on DLD1 [3] stood at 1.05 ± 0.05; with SW480 [4], 0.968 ± 0.06.

Consider `CC1(C)S[C@@H]2[C@H](NC(=O)Cc3ccccc3)C(=O)N2[C@H]1C(=O)O`, for which the cell viability was 0.914 ± 0.0057 in the test on DLD1 [1], 0.968 ± 0.025 in the test with HCT116 and 1.02 ± 0.067 with SW480 [2]. The “TCF/Wnt firefly luciferase reporter signal” value came out at 1.16 ± 0.11 in the test on DLD1 [3] and 0.949 ± 0.14 with SW480 [4].

In the case of `C=C1C[C@H]2[C@@H]3C=C(C)C4=CC(=O)CC[C@]4(C)[C@H]3CC[C@]2(C)[C@@]1(OC(C)=O)C(C)=O`, the cell viability in the test on DLD1 [1] came out at 0.99 ± 0.042; in the test on HCT116, 1 ± 0.11; with SW480 [2] it was 1.01. Also, the “TCF/Wnt firefly luciferase reporter signal” value in the test on DLD1 [3] is 0.986 ± 0.076; in the test on SW480 [4], 0.902 ± 0.094.
